What follows are compounds tested against Glucose transporter (Leishmania mexicana) (UniProt O61059) (assay: ST_JUDE_LEISH: Cytotoxicity at 2uM final concentration against transgenic Leishmania Mexicana promastigotes LmGT2 that are glucose transport deficient and complemented with the L. Mexicana glucose transporter 2. Activity is measured by DNA content using SYBR green in vitro).
Type: functional

SMILES	inhibition
COc1cc2ncnc(Nc3ccc4nc(Cc5ccccc5)[nH]c4c3)c2cc1OC	2.53%
COc1ccc(-n2c(=O)c3c(n4c(SC(C)C)nnc24)-c2ccccc2CC32CCCCC2)cc1	0.1%
CCN(CCCN1CCCCC1)c1cc(C)nc(Nc2ccc(F)c(C(F)(F)F)c2)n1	-0.24%
CCCCCCCc1ccc(-c2c(C)[nH]c(C)c(Cl)c2=O)cn1	0.07%
CCc1cc(OC)c(C(=O)NC2CCN(C[C@H](O)c3ccnc4ccc(OC)cc34)CC2)cc1Br	-0.3%
CS(=O)(=O)Nc1ccc2[nH]cc(C3CCN(CC4CCC(NC(=O)/C=C/c5ccc(Cl)c(Cl)c5)CC4)CC3)c2n1 (stereo not given)	0.21%
Cc1noc(C)c1C(=O)N1CCCC(c2[nH]c3c(C)cccc3c2-c2ccncc2)C1 (stereo not given)	2%
c1cnc2ccc(NCc3ccc(-c4ccc(CNC5CCCC5)cc4)cc3)cc2c1	-6.73%
Nc1nc(N)c2c(ccc3nn(S(=O)(=O)N4CCCC4)cc32)n1	4.06%
Cc1cccc(CNc2nc(C)cc(N[C@@H](CC(C)C)C(=O)NCc3cccc(F)c3)n2)c1	-0.42%
CCc1nc2c(cnn2CC)c(NC2CCOCC2)c1CNC(=O)N1CCOCC1	-0.36%
Cc1cc2c(cc1Cl)N(C(=O)Nc1cc(F)cc(-c3cncnc3)c1)CC2	2.7%
CC1(C)C2C=C(CN3CCC(NC(=O)Nc4ccc(Cl)c(Cl)c4)CC3)C1CC2 (stereo not given)	7.92%
Cc1cc(OCCCN2CCC(NS(=O)(=O)c3ccc(Cl)c(Cl)c3)C2)c2ccccc2n1 (stereo not given)	3.91%
O=C(C=Cc1cn(-c2ccccc2)nc1-c1ccccc1)N1CCN(c2ccncc2)CC1	4.62%
CCN(CC)CCN(Cc1ccc(-c2ccc(C(F)(F)F)cc2)cc1)C(=O)Cn1c(CCc2cc(F)c(F)c(F)c2)nc(=O)c2ccccc21	8.54%
COCCCN=C(S)NN=C(C)c1ccccn1	0%
Cc1ccccc1C1CCN(c2ccc(NC(=O)c3ccc(Cl)nc3)cc2)CC1	3.84%
CCCOc1ccc(CCNCCCCNCCc2ccc(OCCC)c3ccccc23)c2ccccc12	105%
Cc1[nH]cnc1CSCCNC(=N)NCCCCCCCCNC(=N)NCCSCc1nc[nH]c1C	-0.05%

SMILES	inhibition
CN1CCN(CCCN(Cc2csc(-c3ccc(CNCc4ccccc4)cc3)n2)C(=O)Nc2ccc3ccccc3c2)CC1	0.42%
Fc1ccc2[nH]c(-c3cccc(-c4ccc(CNCc5ccccc5)cc4)c3)nc2c1	4.2%
COc1cc(NC2=C(c3ccccc3)C(=O)c3ccccc32)ccn1	1.41%
CCN(CCCN1CCCCC1)c1cc(C)nc(Nc2ccc(OC)cc2)n1	-1.02%
COc1cc(Cc2cnc(N)nc2N)c2ccsc2c1OC	1.58%
COc1c(C2CCN(CCCCNC(=O)c3ccc(-c4ccc(C#N)cc4)c(O)c3)CC2)ccc2c1CCCC2	0.55%
Fc1ccc2[nH]c(-c3ccc(-c4ccc(CNCc5cnn(-c6ccccc6)n5)cc4)cc3)nc2c1	-1.56%
Cc1cc(N[C@@H](Cc2ccccc2)C(=O)NCc2cccs2)nc(NCCc2cccnc2)n1	1.02%
COc1ccc2nccc(N3CCN(CCNCc4ccc5c(n4)NC(=O)CO5)CC3)c2c1	8.99%
CCN(CC)c1nc(Nc2cc(C)ccc2C)nc(Nc2ccccc2O)n1	4%
Cc1nnsc1C(=O)Nc1cccc(-c2ccc(-c3nc4cc(F)ccc4[nH]3)cc2)c1	4.66%
N=C(N)NN=C1C=Cc2cccc3cccc1c23	-2.92%
Fc1ccc2[nH]c(-c3cccc(-c4cccc(CNCC5CCCO5)c4)c3)nc2c1 (stereo not given)	-1.55%
O=C(Nc1ccccc1Oc1ccccc1)NC1CCN(c2ccnc3cc(Cl)ccc23)C1 (stereo not given)	3.25%
O=C(NCC1CCN(Cc2cccc(F)c2)C1)c1cc(-c2cccc(C(F)(F)F)c2)cs1 (stereo not given)	2.59%
CC(=O)Nc1ccc(OCCCCN(Cc2ccccc2C(F)(F)F)c2ccc(C#N)c(C(F)(F)F)c2)c(Cl)c1	4.57%
O=C(Nc1ccc(OC2CCN(Cc3ccc(F)cc3)C2)cc1)c1ccco1 (stereo not given)	3.15%
CN(C)c1ccc(-c2nnc(Sc3ccc(C#N)c([N+](=O)[O-])c3)n2Cc2ccco2)cc1	0.63%
Cn1cncc1CCN(Cc1ccc(-c2ccc(C(F)(F)F)cc2)cc1)C(=O)Cn1c(CCc2cccc(F)c2F)cc(=O)c2cccnc21	-0.14%
COc1ccc(-c2cncc(-c3ccc(OC)c(OC)c3)n2)cc1OC	3.88%
